Measured values taken from ChEMBL document CHEMBL3433997, “St. Jude Leishmania screening dataset” (2016).

Tests used:
Assay type in all cases: functional
[1] = molecular target: Solute carrier family 2, facilitated glucose transporter member 1 (Homo sapiens) (UniProt P11166); test: ST_JUDE_LEISH: Cytotoxicity at 2uM final concentration against transgenic Leishmania Mexicana promastigotes LmGLUT1 that are glucose transport deficient and complemented with the human glucose transporter GLUT1. Activity is measured by DNA content using SYBR green in vitro
Solute carrier family 2, facilitated glucose transporter member 1 (Homo sapiens), sequence (P11166 whole entry): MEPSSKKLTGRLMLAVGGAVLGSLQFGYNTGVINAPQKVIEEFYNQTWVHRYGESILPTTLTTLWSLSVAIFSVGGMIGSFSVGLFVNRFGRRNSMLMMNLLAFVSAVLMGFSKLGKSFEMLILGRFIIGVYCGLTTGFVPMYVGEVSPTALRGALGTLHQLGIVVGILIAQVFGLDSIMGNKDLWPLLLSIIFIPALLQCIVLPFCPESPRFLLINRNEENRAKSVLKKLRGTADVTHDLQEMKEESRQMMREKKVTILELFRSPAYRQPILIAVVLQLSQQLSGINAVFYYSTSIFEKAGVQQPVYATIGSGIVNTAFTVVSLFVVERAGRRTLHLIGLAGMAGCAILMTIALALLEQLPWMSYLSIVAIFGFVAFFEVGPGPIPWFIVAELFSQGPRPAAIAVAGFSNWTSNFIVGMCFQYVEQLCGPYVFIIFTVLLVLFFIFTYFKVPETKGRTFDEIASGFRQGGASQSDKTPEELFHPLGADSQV

[2] = molecular target: Hexose transporter 1 (Plasmodium falciparum) (UniProt O97467); test: ST_JUDE_LEISH: Cytotoxicity at 2uM final concentration against transgenic Leishmania Mexicana promastigotes LmPfHT that are glucose transport deficient and complemented with the Plasmodium falciparum hexose transporter. Activity is measured by DNA content using SYBR green in vitro
[3] = molecular target: Glucose transporter (Leishmania mexicana) (UniProt O61059); test: ST_JUDE_LEISH: Cytotoxicity at 2uM final concentration against transgenic Leishmania Mexicana promastigotes LmGT2 that are glucose transport deficient and complemented with the L. Mexicana glucose transporter 2. Activity is measured by DNA content using SYBR green in vitro

| Compound | inhibition [1] [%] | inhibition [2] [%] | inhibition [3] [%] |
| --- | --- | --- | --- |
| CN(C)Cc1ccc(-c2ccc3c(Nc4ccc(Cl)cc4F)ccnc3c2)o1 | -1.45 | -1.56 | 5.24 |
| COc1ccc2nccc(N3CCCN(CCNCc4ccc5c(n4)NC(=O)CS5)CC3)c2n1 | -4.21 | -0.98 | 3.94 |
| O=C(NCc1cccc(Br)c1)c1ccc(CNC2CCN(Cc3ccccc3)CC2)cc1 | 5.34 | 1.61 | 5.37 |
| Cc1cc(C(=O)Nc2ccc3c(c2)CCN3C2CCN(Cc3csc4ccccc34)C2)no1 (centres undefined) | 0.87 | -2.02 | 1.87 |
| COCCNCc1ncsc1-c1ccc2c(Nc3ccc(Oc4ccccc4)cc3)ccnc2c1 | 0.02 | 1.15 | 2.26 |
| COc1cc(NC(=O)/C=C/c2cc3ccccc3n2C)ccc1OCCN(C(C)C)C(C)C | 4.23 | 4.39 | 3.12 |
| CC(NC(C)c1cccc(Cl)c1)C(=O)Nc1cc(C(F)(F)F)ccc1N1CCOCC1 (centres undefined) | 0.88 | 0.48 | -9.9 |
| CCc1nc(N)nc(N)c1-c1ccc(F)cc1 | 6.27 | 4.73 | 5.14 |
| COc1cccc(-c2ccc(C(=O)NC3CCN(Cc4ccc(C(C)(C)C)cc4)CC3)s2)c1 | 0.02 | 0.82 | -1.18 |
| COc1ccc(CNc2ccc3nc(N)nc(N)c3c2)cc1 | -2.31 | 1.62 | -1.87 |
| C=Cc1ccc(-c2c(C)[nH]c(C)c(Br)c2=O)cc1 | 0.56 | 1.38 | -0.92 |
| CCn1ccc2c(N3CCCS3(=O)=O)cc(C(=O)N[C@@H](Cc3ccccc3)[C@H](O)CNC(C)(C)CCCC(C)C)cc21 | 7.39 | 7.48 | 2.41 |
| Oc1ccccc1-c1nc2cccnc2n1CCc1cccc(C(F)(F)F)c1 | 4.81 | 3.7 | 5.31 |
| O=C(NCCSCc1c(F)cccc1Cl)c1cnc2c(c1)nc(-c1c[nH]c(-c3ccccc3)n1)n2CCc1c[nH]cn1 | 2.77 | 2.22 | 0.97 |
| N#Cc1ccc(-c2ccc(C(=O)Nc3ccc4c(c3)CCN(C3CCC3)CC4)nc2)cc1 | 3.57 | 3.06 | 2.04 |
| Cc1nc(C)c(-c2ccc(Oc3ccc(Cl)cc3)c(Cl)c2)c(O)c1Br | 2.21 | 3.03 | 1.91 |
| COc1ccc(-c2ccc(NC(=O)c3ccc(Cl)cc3)cc2)cc1CN(C)CCO | 4.1 | 3.45 | -0.68 |
| O=[N+]([O-])c1cccc(C(Nc2ccccn2)c2ccc3cccnc3c2O)c1 (centres undefined) | 4.63 | 5.86 | 4.17 |
